According to PubChem BioAssay AID1347418 (Sanford-Burnham Center for Chemical Genomics, 2020):
Values joined by “and” are separate entries in the source; they are usually repeats but may differ in a detail not shown here. Equal values may be shown once. Hit rate of the full screen: of about 1,300 compounds, about 750 (58%) were called active. The list shows a part of the results. More than one record can exist for a structure, and the calls need not agree.

target: Sulfhydryl oxidase 1 (Homo sapiens) (UniProt O00391); experiment: QSOX1 enzyme inhibitors, primary screen, biochemical, ROS-Glo H2O2 luminescence, HTS (AID 1347418); settings: recombinant QSOX1, ROS-Glo H2O2 luminescence, at 12.5 µM, stronger effect = higher value; active = any value above zero unless noted
Sequence (O00391 whole entry, looked up): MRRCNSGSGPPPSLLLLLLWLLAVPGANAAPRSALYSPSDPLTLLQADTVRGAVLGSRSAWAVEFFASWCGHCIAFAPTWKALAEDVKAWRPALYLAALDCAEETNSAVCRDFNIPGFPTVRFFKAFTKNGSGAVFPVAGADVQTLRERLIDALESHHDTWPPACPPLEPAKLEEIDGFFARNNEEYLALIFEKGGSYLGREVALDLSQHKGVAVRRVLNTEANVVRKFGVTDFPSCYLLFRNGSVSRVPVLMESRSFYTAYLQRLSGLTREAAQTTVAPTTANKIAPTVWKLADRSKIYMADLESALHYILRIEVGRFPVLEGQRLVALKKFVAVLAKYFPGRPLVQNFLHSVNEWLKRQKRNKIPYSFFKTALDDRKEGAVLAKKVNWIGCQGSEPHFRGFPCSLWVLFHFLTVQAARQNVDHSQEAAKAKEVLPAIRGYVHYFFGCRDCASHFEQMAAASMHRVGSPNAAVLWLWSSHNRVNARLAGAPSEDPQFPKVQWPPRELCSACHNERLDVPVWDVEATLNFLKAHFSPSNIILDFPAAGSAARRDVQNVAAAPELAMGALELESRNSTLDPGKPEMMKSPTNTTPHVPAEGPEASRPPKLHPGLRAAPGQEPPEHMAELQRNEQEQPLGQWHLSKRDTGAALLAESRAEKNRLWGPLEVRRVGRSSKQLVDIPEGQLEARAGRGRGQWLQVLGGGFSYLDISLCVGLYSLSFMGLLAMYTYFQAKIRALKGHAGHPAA

Compound | inhibition
CC(Cc1ccc(OCC(=O)O)cc1)NCC(O)c1cccc(Cl)c1 (centres undefined) | -3.3% (inactive)
C[C@]12Cc3cn4c(nc3C=C1CCC1C2CC[C@@]2(C)[C@H]1CC[C@@]2(O)C#N)nc1ccccc14 (some centres undefined) | 2.7% (active)
Cn1cnc(CCN)c1 | -4.6% (inactive)
CC1=NN=C(c2ccc(N)cc2)c2cc3c(cc2C1)OCO3 | 10.6% (active)
CCC1(C2=NCCN2)Cc2ccccc2O1 (centres undefined) | -2.6% (inactive)
CCCCC/C=C\C/C=C\C/C=C\C/C=C\CCCC(=O)NCC(=O)O | 2.2% (active)
NCCc1c[nH]c2ccccc12 | 5.9% [setting not given] (active)
COC[C@H]1OC(=O)c2coc3c2[C@@]1(C)C1=C(C3=O)C2CCC(=O)[C@@]2(C)C[C@H]1OC(C)=O (some centres undefined) | 6% (active)
NN=C(N)N | 6.4% (active) and -1.5% (inactive)
NC(CP(=O)(O)O)C(=O)O (centres undefined) | 2.8% (active)
CC(N)Cc1c[nH]c2ccc(OCc3cccs3)cc12 (centres undefined) | 0.1% [setting not given] (active)
NCC1(CC(=O)O)CCCCC1 | -2.9% [setting not given] (inactive)
CC12CCC3C(CCC4=C(O)C(=O)CCC43C)C1CCC2=O (centres undefined) | 0.2% [setting not given] (active)
CCCN1CC[C@@H]2c3cc(O)ccc3CC[C@@H]21 | -5.9% (inactive)
COC(=O)C1=CCCN(C)C1 | 0.8% [setting not given] (active)
Cc1nccc2c1[nH]c1ccccc12 | -2% [setting not given] (inactive)
O=C(O)CCCc1ccc(N(CCCl)CCCl)cc1 | 4.4% [setting not given] (active)
CN[C@@H]1C[C@@H](c2ccc(Cl)c(Cl)c2)c2ccccc21 | -1.2% (inactive)
NC(=O)COc1c(F)cc(SCCNS(=O)(=O)c2ccccc2)cc1F | 4% (active)
Clc1cc(I)cc(Cl)c1NC1=NCCN1 | -4.1% (inactive)
N#CC(=Cc1ccc(O)c(O)c1)C(N)=S | 26.9% (active)
NC(CCCCCP(=O)(O)O)C(=O)O (centres undefined) | -4.6% (inactive)
CCCCCCC(C)(C)c1ccc([C@@H]2C[C@H](O)CC[C@H]2CCCO)c(O)c1 | 5.1% [setting not given] (active)
COc1ccc2c(c1)c(CCN1CCOCC1)c(C)n2C(=O)c1cccc(Cl)c1Cl | 1.4% (active)

Compound | inhibition
CC(=O)NBr | -4.9% (inactive)
CCCN(CCC)CCc1ccc(O)c(O)c1 | 14.4% (active)
CCCN(CCC)[C@H]1CCc2c(F)ccc(O)c2C1 | -4.8% (inactive)
CN1C2CCC1CC(OC(=O)c1cc(Cl)cc(Cl)c1)C2 (centres undefined) | -0.7% (inactive)
NC(Cc1cc(O)c(O)cc1O)C(=O)O (centres undefined) | 12% (active)
Cc1ncc(CNC(=O)N(CCCl)N=O)c(N)n1 | -0.8% (inactive)
CCNC(=O)[C@H]1O[C@@H](n2cnc3c(N)ncnc32)C(O)[C@H]1O (some centres undefined) | 3.3% (active)
CC(C)(O)[C@@H]1[C@H]2OC(=O)[C@@H]1[C@]1(O)C[C@H]3O[C@]34C(=O)O[C@H]2[C@]14C (tested in a mixture with another compound) | -1.5% (inactive)
C[C@@H]1O[C@@H](O[C@H]2C[C@@H](O)[C@]3(CO)[C@H]4[C@H](O)C[C@]5(C)[C@@H](C6=CC(=O)OC6)CC[C@]5(O)[C@@H]4CC[C@]3(O)C2)[C@H](O)[C@H](O)[C@H]1O | 1.8% [setting not given] (active)
Cc1cccc(C)c1NC1=NCCCS1 | 0.2% [setting not given] (active)
CN(C(=O)Cc1ccc(Cl)c(Cl)c1)C(CN1CCCC1)c1cccc(OCC(=O)O)c1 (centres undefined) | 1.2% (active)
Cc1cc([C@@H]2CCCN2C)on1 | 4.2% (active)
CC(C)(C)c1cc(C=C(C#N)C#N)cc(C(C)(C)C)c1O | 27.7% (active)
COc1ccc2[nH]cc(CCN)c2c1 | -1.9% [setting not given] (inactive)
CC(=O)OCC1=C(C(=O)O)N2C(=O)[C@@H](NC(=O)CCC[C@@H](N)C(=O)O)[C@H]2SC1 | -4.2% (inactive)
O=C1CCCN1CC#CCN1CCCC1 | -8.1% [setting not given] (inactive)
S=C(NC1CCCCC1)N1CCC(c2cnc[nH]2)CC1 | -1.7% (inactive)
Oc1ccc2c3c1O[C@H]1c4[nH]c5c(c4C[C@@]4(O)[C@@H](C2)N(CC2CC2)CC[C@]314)C[C@@]1(O)[C@H]2Cc3ccc(O)c4c3[C@@]1(CCN2CC1CC1)[C@H]5O4 | 0.3% (active)
Cc1c2ccncc2c(C)c2c1[nH]c1ccccc12 | 29% [setting not given] (active)
NC(N)=Nc1ccc2[nH]c3c(c2c1)C[C@@]1(O)[C@H]2Cc4ccc(O)c5c4[C@@]1(CCN2CC1CC1)[C@H]3O5 | 7.1% [setting not given] (active)
Clc1cnc(Oc2ccc(Oc3ncc(Cl)cc3Cl)cc2)c(Cl)c1 | -1.5% [setting not given] (inactive)
CCCN(CCC)C1CCc2cccc(O)c2C1 (centres undefined) | -7.7% (inactive)
CC[C@@H](C(N)=O)N1CCCC1=O | -2.6% [setting not given] (inactive)
CC(Cc1ccc(O)cc1)NCC(O)c1cc(O)cc(O)c1 (centres undefined) | 7.9% [setting not given] (active)

Compound | inhibition
CCCN1CCC[C@@H]2Cc3nc(N)ncc3C[C@H]21 | -0.3% (inactive)
NC(=O)CN1CCCC1=O | 2.9% [setting not given] (active)
C=CCN1C[C@@H](C)N([C@H](c2ccc(C(=O)N(CC)CC)cc2)c2cccc(OC)c2)C[C@@H]1C | -4.2% (inactive)
NCCc1c[nH]c2ccc(C(N)=O)cc12 | 0.5% (active)
CC(C)N(CCC(C(N)=O)(c1ccccc1)c1ccccn1)C(C)C (centres undefined) | 6.1% [setting not given] (active)
CC12NC(Cc3ccccc31)c1ccccc12 (centres undefined) | 1.2% [setting not given] (active)
CN1C2CCC1CC(OC(c1ccccc1)c1ccccc1N)C2 (centres undefined) | 1.1% (active)
c1ccc2c(c1)OCC(C1=NCCN1)O2 (centres undefined) | -2.6% (inactive)
N[C@@]1(C(=O)O)CC[C@@H](C(=O)O)C1 | -1.7% (inactive)
CNCCc1ccc(O)c(O)c1 | 7.7% (active)
O=S1(=O)N(CCN2CC=C(c3c[nH]c4cc(F)ccc34)CC2)c2cccc3c2N1CCC3 | 4.2% (active)
NCCCP(=O)(O)O | 6.4% (active)
COc1cc(CC(C)N)c(OC)cc1I (centres undefined) | 4.3% [setting not given] (active)
CC(C)Oc1cccnc1N(C)C1CCN(Cc2ccccc2)CC1 | 8.9% (active)
C=C(C)[C@H]1CN[C@H](C(=O)O)[C@H]1CC(=O)O | -6.1% (inactive)
CCCN(CCC)C1Cc2cc(OC)c(OC)cc2C1 | -0.2% (inactive)
C=CCN1CC[C@]23CCCCC2[C@H]1Cc1ccc(O)cc13 (some centres undefined) | 4.2% [setting not given] (active)
Cc1ncsc1CCCl | 4.8% (active)
N[C@@H](CCl)C(=O)O | -3.4% (inactive)
CC[C@@]1(O)C(=O)OCc2c1cc1n(c2=O)Cc2cc3ccccc3nc2-1 | 6.2% [setting not given] (active)
COc1ccc(CNC(=O)/C=C/c2ccc3[nH]cc(CCN(C)C)c3c2)cc1 | 1.8% [setting not given] (active)
CC(C)NC(C)Cc1ccc(I)cc1 (centres undefined) | 5.2% [setting not given] (active)
CCS(=O)(=O)Nc1cccc(C(=C2CCCCC2)c2cnc[nH]2)c1 | 1.9% (active)
CCCn1c(C)c(C(=O)c2ccc3ccccc3c2)c2ccccc21 | 3.4% [setting not given] (active)

Compound | inhibition
CN1CCc2cc(O)cc3c2[C@H]1Cc1ccc(O)c(O)c1-3 | 25.4% (active)
Oc1ccc2c3c1O[C@H]1c4[nH]c5ccccc5c4C[C@@]4(O)C(C2)N(CC2CC2)CCC314 (some centres undefined) | 8.5% [setting not given] (active)
CN1C[C@H](CNC(=O)OCc2ccccc2)C[C@@H]2c3cccc4c3c(cn4C)C[C@H]21 | 10.7% [setting not given] (active)
CN1C(=O)CCS(=O)(=O)C1c1ccc(Cl)cc1 (centres undefined) | 4.6% (active)
CC(=O)[C@H]1CCC2C3CC[C@H]4C[C@H](O)CC[C@]4(C)C3CC[C@@]21C (some centres undefined) | -2.4% [setting not given] (inactive)
NC(=O)c1ccc(OCC(O)CN2CC=C(c3ccc(F)cc3)CC2)cc1 (centres undefined) | 0.4% (active)
CNc1ccc2oc(C[C@H]3O[C@@]4(CC[C@H]3C)O[C@H]([C@H](C)C(=O)c3ccc[nH]3)[C@H](C)C[C@H]4C)nc2c1C(=O)O | 14.2% [setting not given] (active)
C=CCN1CC[C@]23c4c5ccc(O)c4O[C@H]2/C(=N/NC(=O)c2ccccc2)CC[C@@]3(O)[C@H]1C5 | -0.4% [setting not given] (inactive)
C/C(O)=C(\C#N)C(=O)Nc1cc(Br)ccc1Br | -1.3% (inactive)
O=c1c2ccccc2[se]n1-c1ccccc1 | 61% [setting not given] (active)
NCC(CC(=O)O)c1ccc(Cl)cc1 (centres undefined) | 1.1% [setting not given] (active)
Cc1cccc(C)c1NC(=O)CN1CCCC1=O | 3% [setting not given] (active)
COc1ccc2c(c1)C13CCCCC1C(C2)N(C)CC3 (centres undefined) | -2.3% [setting not given] (inactive)
CN1CCC(c2c[nH]c3ccc(O)cc23)CC1 | 26.8% (active)
CCCN1CCc2cc(O)cc3c2[C@H]1Cc1ccc(O)c(O)c1-3 | 29.9% (active)
C/C=C(/C)C(=O)O[C@H]1C(C)=C2[C@H]([C@@H]1OC(=O)CCCCCCC)[C@@](C)(OC(C)=O)C[C@H](OC(=O)CCC)[C@@]1(O)[C@H]2OC(=O)[C@@]1(C)O | -0.7% (inactive)
CCC1(c2ccc(N)cc2)CCC(=O)NC1=O (centres undefined) | -0.8% [setting not given] (inactive)
C[C@@H](N)Cc1cnc[nH]1 | 11.8% (active)
NC(N)=NOCCC(N)C(=O)O (centres undefined) | -1% (inactive)
NCC(O)c1ccc(O)cc1 (centres undefined) | 6.8% [setting not given] (active)
COc1ccc2c(c1)[C@@]13CCCC[C@H]1[C@@H](C2)NCC3 | 1.4% [setting not given] (active)
CC(=O)c1c(O)c(C)c(O)c(Cc2c(O)c3c(c(C(=O)/C=C/c4ccccc4)c2O)OC(C)(C)C=C3)c1O | 0.8% (active)
